The campaign covered roughly 5,500 compounds. About 2,000 (36%) were called active. Not shown: some 18% with an inconclusive outcome. No stated cut-off is given here; in the data, active means normalized growth mostly below about 0.91 (no sharp cut-off); inconclusive means no clear call, values can overlap the other calls; inactive means mostly above about 0.92. The list shows a part of the results.
Assay: chemical genetic growth profiling, strain panel (AID 1159580);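 further: tested at 20 µM; growth read once vehicle control cultures reached saturation at 30 °C; 1 = growth at the plate median or of vehicle wells; lower values mean less growth of the strain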
Settings: S. cerevisiae deletion strains, growth OD

Measured: normalized growth

Nc1nc(F)nc2c1ncn2[C@@H]1O[C@H](COP(=O)(O)O)[C@@H](O)[C@@H]1O
inactive: locus YAL021C, strain ccr4, active compounds read low 0.989 | locus YAL026C, strain drs2, active compounds read low 0.999 | locus YAL030W, strain snc1, active compounds read low 1 | locus YBL061C, strain skt5, active compounds read low 0.997 | locus YBR009C, strain hhf1, active compounds read low 1.01 | locus YBR023C, strain chs3, active compounds read low 0.999 | locus YBR171W, strain sec66, active compounds read low 1 | locus YBR231C, strain swc5, active compounds read low 0.999 | locus YBR279W, strain paf1, active compounds read low 1 | locus YCL011C, strain gbp2, active compounds read low 0.994 | locus YCL016C, strain dcc1, active compounds read low 0.997 | locus YCL061C, strain MRC1, active compounds read low 0.989 | locus YCL069W, strain vba3, active compounds read low 0.993 | locus YCR088W, strain abp1, active compounds read low 0.992 | locus YDL005C, strain med2, active compounds read low 0.984 | locus YDL040C, strain nat1, active compounds read low 0.997 | locus YDR001C, strain nth1, active compounds read low 0.993 | locus YDR069C, strain doa4, active compounds read low 0.997 | locus YDR137W, strain rgp1, active compounds read low 1 | locus YDR159W, strain sac3, active compounds read low 0.985 | locus YDR195W, strain ref2 0.968 | locus YDR297W, strain sur2, active compounds read low 1.01 | locus YDR334W, strain swr1, active compounds read low 0.991 | locus YDR335W, strain msn5, active compounds read low 0.997 | locus YDR392W, strain spt3, active compounds read low 0.976 | locus YEL003W, strain gim4, active compounds read low 0.995 | locus YEL037C, strain rad23, active compounds read low 0.993 | locus YEL061C, strain CIN8 (second series), active compounds read low 0.994 | locus YER015W, strain faa2, active compounds read low 0.995 | locus YER016W, strain bim1, active compounds read low 0.993 | locus YER111C, strain swi4, active compounds read low 1 | locus YER155C, strain BEM2 (second series), active compounds read low 0.993 | locus YFR010W, strain ubp6, active compounds read low 1.01 | locus YGL167C, strain pmr1, active compounds read low 0.989 | locus YGL173C, strain kem1, active compounds read low 1 | locus YGL227W, strain vid30, active compounds read low 0.992 | locus YGL240W, strain doc1, active compounds read low 0.984 | locus YGL253W, strain hxk2, active compounds read low 0.998 | locus YHR013C, strain ard1, active compounds read low 0.99 | locus YHR027C, strain rpn1, active compounds read low 0.986 | locus YHR030C, strain SLT2, active compounds read low 1.03 | locus YHR079C, strain IRE1, active compounds read low 1.04 | locus YHR142W, strain chs7, active compounds read low 0.991 | locus YJL092W, strain hpr5, active compounds read low 0.982 | locus YJL095W, strain BCK1 (second series), active compounds read low 0.994 | locus YJL095W, strain BCK1, active compounds read low 0.993 | locus YJL115W, strain asf1, active compounds read low 0.991 | locus YJL129C, strain trk1, active compounds read low 0.994 | locus YJL154C, strain vps35, active compounds read low 0.998 | locus YJL164C, strain tpk1, active compounds read low 0.982 | locus YJL166W, strain qcr8, active compounds read low 1 | locus YJL187C, strain SWE1, active compounds read low 0.989 | locus YJR066W, strain TOR1, active compounds read low 0.967 | locus YKL160W, strain elf1, active compounds read low 1 | locus YKR026C, strain gcn3, active compounds read low 0.977 | locus YKR091W, strain srl3, active compounds read low 0.997 | locus YLL001W, strain dnm1, active compounds read low 0.987 | locus YLL026W, active compounds read low 0.989 | locus YLL041C, strain sdh2, active compounds read low 0.997 | locus YLR027C, strain aat2, active compounds read low 1 | locus YLR113W, strain HOG1, active compounds read low 0.979 | locus YLR221C, strain rsa3, active compounds read low 1 | locus YLR258W, strain gsy2, active compounds read low 0.992 | locus YLR262C, strain YPT6 (second series), active compounds read low 1 | locus YLR320W, strain mms22, active compounds read low 0.968 | locus YLR342W, strain FKS1, active compounds read low 0.999 | locus YLR357W, strain rsc2, active compounds read low 0.994 | locus YLR370C, strain arc18, active compounds read low 0.998 | locus YLR384C, strain iki3, active compounds read low 0.982 | locus YML120C, strain ndi1, active compounds read low 1.01 | locus YMR058W, strain fet3, active compounds read low 1 | locus YMR125W, strain sto1, active compounds read low 0.981 | locus YMR129W, active compounds read low 1.01 | locus YMR205C, strain PFK2, active compounds read low 0.975 | locus YMR231W, strain pep5, active compounds read low 0.995 | locus YNL071W, strain lat1, active compounds read low 0.995 | locus YNL183C, strain NPR1, active compounds read low 0.96 | locus YNL209W, strain ssb2, active compounds read low 1 | locus YNL248C, strain rpa49, active compounds read low 0.996 | locus YNL322C, strain KRE1 (second series), active compounds read low 0.99 | locus YNR049C, strain mso1, active compounds read low 0.995 | locus YOR001W, strain rrp6, active compounds read low 1 | locus YOR070C, strain gyp1, active compounds read low 1 | locus YOR080W, strain dia2, active compounds read low 0.989 | locus YOR083W, strain WHI5, active compounds read low 1 | locus YOR106W, strain vam3, active compounds read low 1.02 | locus YOR231W, strain MKK1, active compounds read low 1.04 | locus YOR265W, strain rbl2, active compounds read low 1 | locus YOR270C, strain vph1, active compounds read low 0.977 | locus YOR290C, strain snf2, active compounds read low 0.979 | locus YPL051W, strain arl3, active compounds read low 1 | locus YPL078C, strain atp4, active compounds read low 0.991 | locus YPL106C, strain sse1, active compounds read low 1 | locus YPL240C, strain hsp82, active compounds read low 1.01 | locus YPL256C, strain CLN2, active compounds read low 1.03
